High-throughput results: PubChem, several laboratories
Most compounds without a hit are left out; they make up all but 12% or so of the library.
Lmaj promast: Leishmania major promastigote growth inhibition, primary screen; Leishmania major promastigotes, resazurin fluorescence viability; inhibition, % at 10 µM; hit rate 9% among 200,000; AID 1063, 2008; in the data active = inhibition above about 50%;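 note: promastigotes grown with compound for 44 hours at 28 °C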
INS promoter inh: inhibitors of insulin promoter-driven GFP, primary screen, imaging, TRM-6 cells (human fetal islet line), eGFP reporter, cell count; reporter expression induced with tamoxifen; inhibition, % at 2 µM; hit rate 0.9% among 130,000; AID 1273, 2008;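 active = inhibition above the mean plus 3 SD, with well images judged a real hit on visual review, cut at about 60% in these data, passing the limit was not always enough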
KCC2 mod: KCC2 cotransporter modulators, thallium flux, primary screen, cell-based, HEK293 KCC2, FluoZin-2 fluorescence, MLSMR | Solute carrier family 12 member 5 (Homo sapiens), Q9H2X9 | KCC2 cells, thallium flux FluoZin-2 fluorescence | B-score of Tl+ flux slope (higher = more flux/activation; lower = inhibition) at 10 µM | hit rate 2.2% among 190,000;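 active = thallium flux slope and its plate-corrected score both differing from the plate sample mean at a set confidence after two filtering rounds, in either direction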;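 note: slope of fluorescence scaled to starting intensity during 10 to 20 s after thallium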
ROMK primary: ROMK potassium channel modulators, primary screen, cell-based, thallium flux, MLSMR library | ATP-sensitive inward rectifier potassium channel 1 (Homo sapiens), P48048 | Tet-inducible ROMK, thallium flux fluorescence; actives lie on both sides | B-score at 10 µM | hit rate 2% among 130,000;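 active = signal ratio slope over the read window, or its plate-corrected B-score, at least 3 SD from the plate mean, either direction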;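 note: B-score of the F/F0 ratio slope over 7 to 12 s after thallium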
Insulin prom up: insulin promoter activators in MIN6 cells, imaging, high-content screening, mouse beta cells. MIN6 insulin promoter-GFP reporter; stronger effect = higher value. z-score at 5 µM. hit rate 0.3% among 190,000. AID 1625, 2009;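 active = z-score above 3 at 5 µM with at least 500 cells counted in the well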
WT yeast gro inh: growth inhibition of WT strain, primary screen, mitochondrial fusion inhibitor project, WT and mutant strains, chemical genetic; mitochondrial fusion phenotypic screen; inhibition, % at 10 µM; hit rate 2.1% among 190,000; in the data active = inhibition above about 58%; tested in S. cerevisiae
Hits are given with their value; i = inactive; ? = inconclusive; nt = no result shown.

SMILES | Lmaj promast | INS promoter inh | KCC2 mod | ROMK primary | Insulin prom up | WT yeast gro inh
CCN(C(=O)CSc1nc2cc(C(F)(F)F)ccc2n1Cc1ccccc1)C1CCS(=O)(=O)C1 (stereo not drawn) | 98 | i | i | i | i | i
S=C(N/N=C/c1ccc(Cl)cc1)N1CCOCC1 | i | i | 40.6 | i | i | i
O=C1c2ccccc2C(=O)N1CCCCN(C(=O)c1cccc([N+](=O)[O-])c1)c1ccc(Cl)cc1 | 54 | i | i | nt | i | i
COc1ccc(/C=C2\SC(N3CCc4ccccc4C3)=NC2=O)cc1 | i | i | i | nt | i | 62
COc1ccccc1NS(=O)(=O)c1ccc(N/N=C/C=C/c2ccccc2[N+](=O)[O-])c([N+](=O)[O-])c1 | 50 | i | i | i | i | i
CCOc1ccc(S(=O)(=O)N(CC(=O)NC2CCCCC2C)Cc2ccco2)cc1 (stereo not drawn) | 87 | i | i | nt | i | i
CC(C)(C)C1CCc2c(sc(NC(=O)CSc3ncn[nH]3)c2C#N)C1 (stereo not drawn) | i | i | i | i | i | 93.1
Cc1ccc(Nc2c(-c3ccccn3)nc3ccc(C)cn23)cc1 | 101 | nt | i | i | i | i
O=C(COC(=O)C1CCC1)Nc1ccc(Oc2ccccc2)cc1 | 67.1 | i | i | i | i | i
O=C(NCc1cccc(F)c1)c1ccc(N2C(=O)Cn3c(cc4sccc43)C2=O)cc1 | 61 | i | i | nt | i | i
O=C(COC(=O)C1CC1)Nc1ccc(Oc2ccccc2)cc1 | i | i | i | i | i | i
CCN(CC)C(=O)COC(=O)c1ccc(O)cc1 | i | i | nt | i | i | i
COc1ccc(Cl)cc1NC(=O)CSc1nc(N2CCCCC2)nc(N2CCCCC2)n1 | i | i | nt | nt | i | i
Cc1ccc2nc(-c3cccc(NS(C)(=O)=O)c3)cc(-c3ccccc3)c2c1 | i | nt | i | nt | i | 94.0
COc1cc(OC)nc(Oc2ccccc2C(=O)Oc2ccccc2Cl)n1 | i | i | i | nt | nt | 62
CCN(CC(=O)Nc1cc(C)nn1-c1nc(C)cc(C)n1)Cc1ccccc1 | 53 | i | i | i | i | i
Cc1ccc(Nc2nc(N3CCOCC3)c3ccccc3n2)cc1 | 88.1 | nt | i | i | i | i
COc1ccc(N(C(=O)c2cnccn2)C(C(=O)NC2CCCCC2)c2ccc(O)cc2)cc1 (stereo not drawn) | i | i | nt | i | i | i
COc1ccc(/C=N/n2c(N)c(S(=O)(=O)c3cccs3)c3nc4ccccc4nc32)cc1OC | 62 | i | nt | nt | i | i
CCCCCCN1C=C/C(=C\C=C(C#N)C#N)c2ccccc21 | i | nt | i | nt | nt | i
Cc1[nH]n2c(=O)c(C#N)c(-c3ccccc3)nc2c1-c1ccccc1 | i | i | i | nt | i | i
c1ccc(-n2ncc3c(NCc4cccs4)ncnc32)cc1 | i | nt | i | nt | i | i
Cc1ccc(S(=O)(=O)CCC(=O)OCC(=O)NC(N)=O)cc1 | nt | nt | i | nt | i | nt
CC(NC(=S)NCCCN1CCOCC1)C1CC2CCC1C2 (stereo not drawn) | 87 | i | i | i | nt | 59
COc1cccc(N(CC(=O)N/N=C(\C)c2cccs2)S(C)(=O)=O)c1 | i | i | i | i | i | i
SMILES | Lmaj promast | INS promoter inh | KCC2 mod | ROMK primary | Insulin prom up | WT yeast gro inh
CCN1CCN(c2ccc(NC(=O)c3ccc4c(c3)OCO4)cc2)CC1 | i | i | i | nt | i | 64
O=C(N/C(=C\c1cccnc1)C(=O)N1CCOCC1)c1cccc(Br)c1 | i | i | i | i | i | i
Cc1cccc(CN2CCN(CC(=O)NCCCN3CCCC3=O)C2=O)c1 | i | i | i | i | i | i
O=C1CSC(c2cccnc2)N1c1ccccc1 (stereo not drawn) | nt | nt | i | nt | nt | nt
O=C1/C(=C/c2cccnc2)CCC/C1=C\c1cccnc1 | 100 | i | i | -4.6 | i | i
Cc1ccc(/C=N/n2c(-c3ccccn3)n[nH]c2=S)o1 | nt | nt | i | nt | i | nt
CC(C)(C)c1ccc(OCCCC(=O)Nc2ccc(S(N)(=O)=O)cc2)cc1 | 73 | nt | i | i | i | i
Cc1ccc(C(=O)NCCSc2ccc(Cl)cc2)cc1S(=O)(=O)Nc1ccccc1 | 97 | i | i | i | i | i
Cc1ccc(C)c(N2CCN(C(=O)C3CCN(S(=O)(=O)c4c(C)noc4C)CC3)CC2)c1 | nt | nt | i | nt | i | nt
CSCCC(NC(=O)c1cncc(Br)c1)C(=O)O (stereo not drawn) | i | i | i | nt | i | i
Cc1c(/C=N/NC(=O)c2cccnc2)c2ccccn2c1C(=O)c1ccc(F)cc1 | 53 | i | i | nt | i | i
Fc1ccccc1N1CCN(C(c2ccccn2)c2nnnn2C2CCCCC2)CC1 (stereo not drawn) | i | nt | i | nt | i | i
Cc1cc2c3c(c1)C(C)CC(C)(C)N3C(=O)C2=C(C#N)C#N (stereo not drawn) | nt | nt | i | nt | i | nt
CCOC(=O)c1ccc(N=c2sc(C(=O)OC)cc(=O)n2-c2ccc(C(=O)OCC)cc2)cc1 | 100 | i | i | i | i | i
Cc1ccc(OCc2ccc(C(=O)NCC3CCCO3)cc2)cc1 (stereo not drawn) | i | nt | i | i | i | i
O=C(CSCC(=O)N1CCN(c2ccccc2)CC1)Nc1nc(-c2ccc(Cl)s2)cs1 | i | nt | i | nt | i | i
CNc1ccc(C(O)(C(F)(F)F)C(F)(F)F)cc1C(O)(C(F)(F)F)C(F)(F)F | 98 | i | i | nt | i | i
COc1ccc(/C=N/OCC(=O)NC(c2ccccc2)c2ccccc2)cc1OC | 100 | i | i | i | ? | i
C=C(C)COc1ccc2c(C)c(CC(=O)OC)c(=O)oc2c1C | 58 | i | i | nt | nt | i
Cc1ccc(C(CC(N)=O)c2ccco2)cc1 (stereo not drawn) | i | i | i | nt | i | i
CC(C)OCCCn1c(=N)c(C(N)=S)cc2c(=O)n3ccccc3nc21 | 100 | nt | i | i | i | i
Cc1nn(-c2ccccc2)c(Cl)c1C1C(C#N)=C(N)Oc2n[nH]c(C)c21 (stereo not drawn) | i | nt | i | nt | i | i
O=C(NC(=S)Nc1nc2ccccc2s1)c1ccco1 | i | i | 37 | nt | i | i
COc1ccc(NC(=O)Nc2ccccc2OC)cc1 | i | i | i | i | i | i
CCCCOc1ccc(Nc2nc(C)cc(C)c2C#N)cc1 | i | i | i | nt | i | i
CC(=O)Nc1ccc(CN2CCN(c3cccc(C(F)(F)F)c3)CC2)cc1 | 91.5 | nt | i | nt | i | i
Cc1ccc(-c2cc(N)n(Cc3ccc(Cl)cc3)n2)cc1 | 87 | nt | i | nt | i | i
N#CCSc1ccc(-c2nc3ccccc3[nH]2)cn1 | i | 90 | i | i | nt | i
C/C(N)=C(/C#N)C(=O)COC(=O)C(c1ccccc1)c1ccccc1 | 73 | i | i | i | i | i
